Laboratory results published in PubChem BioAssay (NCI).
About 83,000 compounds went through this panel and 20% of them were active in at least one assay; those are over-represented in the sample as a whole.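 Step 1: grow cells in 96-well plates. Step 2: add test compound at a single concentration. Step 3: incubate 48 h. Step 4: record percent growth.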 Active and inactive are the calls of the source. How the source made its calls: active means growth percent below 10; inactive means the rest.

Assays:
Experiment in all cases: NCI-60 one-dose screen, 48 h (100 = growth as untreated, 0 = no growth, -100 = all killed)
Settings in all cases: 10 µM unless noted
OVCAR-8 ovarian = test system: OVCAR-8 ovarian
OVCAR-5 ovarian = test system: OVCAR-5 ovarian
OVCAR-4 ovarian = test system: OVCAR-4 ovarian
SK-OV-3 ovarian = test system: SK-OV-3 ovarian
IGROV1 ovarian = test system: IGROV1 ovarian
OVCAR-3 ovarian = test system: OVCAR-3 ovarian
HS 578T breast = test system: HS 578T breast
NCI/ADR-RES ovarian = test system: NCI/ADR-RES ovarian
T-47D breast = test system: T-47D breast
BT-549 breast = test system: BT-549 breast
MDA-MB-435 melanoma = test system: MDA-MB-435 melanoma
SW-620 colon = test system: SW-620 colon
MCF7 breast = test system: MCF7 breast
HCT-116 colon = test system: HCT-116 colon
HCC-2998 colon = test system: HCC-2998 colon
KM12 colon = test system: KM12 colon
RPMI-8226 leukemia = test system: RPMI-8226 leukemia

Measured: growth

COc1ccc(C(=O)/C=C/c2c(C(F)(F)F)nc3sccn23)cc1OC
inactive: OVCAR-8 ovarian 18.6% | OVCAR-5 ovarian 44.6% | OVCAR-4 ovarian 25.5% | IGROV1 ovarian 81.9% | BT-549 breast 11.3% | SW-620 colon 10.4% | HCC-2998 colon 31.4% | KM12 colon 11.2%
active: SK-OV-3 ovarian 9.87% | OVCAR-3 ovarian -33.9% | HS 578T breast -5.99% | NCI/ADR-RES ovarian 4.94% | T-47D breast -16.9% | MDA-MB-435 melanoma 3.47% | MCF7 breast 7.83% | HCT-116 colon 6.66%

Cc1ccc(Cl)cc1NC(=O)c1cc2ccccc2cc1O
active: RPMI-8226 leukemia -58.2% | OVCAR-8 ovarian 7.85% | OVCAR-5 ovarian -5.91% | OVCAR-4 ovarian 3.71% | IGROV1 ovarian -5.94% | OVCAR-3 ovarian -25.9% | HS 578T breast -21% | NCI/ADR-RES ovarian -27.9% | T-47D breast -12.1% | MDA-MB-435 melanoma -7.31% | SW-620 colon -1.12% | MCF7 breast -21.5% | HCT-116 colon -10.7% | KM12 colon -29.4%

NCCCNc1nc2ccccc2c2c(=O)c3cccc(Cl)c3sc12
active: OVCAR-8 ovarian -16.2% | IGROV1 ovarian 7.81% | OVCAR-3 ovarian -51.5% | MDA-MB-435 melanoma -43.3% | SW-620 colon -79.4% | MCF7 breast -86.6% | HCT-116 colon -92% | HCC-2998 colon -94.1% | KM12 colon -72.6%
inactive: OVCAR-5 ovarian 50% | OVCAR-4 ovarian 38.2% | SK-OV-3 ovarian 73% | HS 578T breast 28.1% | NCI/ADR-RES ovarian 29.2% | T-47D breast 35.3% | BT-549 breast 76.6%

Cc1ccc(N(C(=O)CCc2c[nH]c3ccccc23)[C@H](C(=O)Nc2ccc(Cl)cc2)c2cccc([N+](=O)[O-])c2)cc1
inactive: OVCAR-8 ovarian 87.8% | OVCAR-5 ovarian 98.4% | OVCAR-4 ovarian 99.1% | SK-OV-3 ovarian 90.8% | IGROV1 ovarian 78.7% | OVCAR-3 ovarian 96.9% | HS 578T breast 82.3% | NCI/ADR-RES ovarian 70.1% | T-47D breast 72.5% | MDA-MB-435 melanoma 81.3% | SW-620 colon 69.1% | MCF7 breast 90.1% | HCT-116 colon 79.8% | HCC-2998 colon 87.8% | KM12 colon 60.6%
